# Where “and” joins values, the source holds several entries; their conditions need not be identical. Equal entries are not always repeated. Results filed as inconclusive are left out. Entries that show only a call come without a potency. A number with no mark means an inactive call. Calls of active or inactive are those of the source. Calls come from the whole dose curve; as a rule, active = well fitted cell-killing curve with a large enough effect; inconclusive = small, poorly fitted or top-dose-only effect, or effect the other way; inactive = no such curve, though single readings can be large or run the other way.
# How the values were obtained:
# [1] = Viability qHTS for spleen associated tyrosine kinase inhibitor (SYKi) naive MV4-11 cells (AID 1963823); details: MV4-11 AML viability, CellTiter-Glo luminescence, 72 h; series mostly up to 45 µM; note: nearly all actives have a fitted effect of over 40% in size
# Method in brief: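 Cells: MV4-11, SYK inhibitor naive, 500 per well. Treatment: library compounds, 72 hr, 37 C, 5% CO2. Read-out: CellTiter-Glo luminescence after 10 min RT.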
# [2] = Viability qHTS for spleen associated tyrosine kinase inhibitor (SYKi) drug resistant MV4-11 cells (AID 1963824); details: SYKi-resistant MV4-11 viability, CellTiter-Glo, 72 h; series mostly up to 45 µM; note: nearly all actives have a fitted effect of over 35% in size
# Method in brief: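 SYK inhibitor-resistant MV4-11 AML cells, 500 per well, added to predispensed compounds and incubated 72 hr at 37 C, 5% CO2. Viability measured by CellTiter-Glo luminescence after 10 min at room temperature.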
# Potency is the fitted concentration of half-maximal effect.
SMILES,Potency [1],Potency [2],viability (% of control) [1],"viability, % of control [2]"
O=C(O)/C=C/c1ccc2occc2c1O[C@@H]1O[C@H](CO)[C@@H](O)[C@H](O)[C@H]1O,inactive,inactive,,
CN(Cc1cccs1)c1ncnc2ccc(-c3ccc4c(c3)OCO4)cc12,11.6 µM (active),11.6 µM (active),,
CC1(C)CC[C@]2(C(=O)OC3OC(CO)C(O)C(O)C3O)CC[C@]3(C)C(=CCC4[C@@]5(C)CC[C@H](OC6OC(C(=O)O)C(O)C(OC7OC(CO)C(O)C(O)C7O)C6O)C(C)(C)C5CC[C@]43C)C2C1 (stereo partly drawn),,,77.3% [at 9.25 µM],96.9% [at 9.25 µM]
COc1cc(C[C@H]2COC(=O)[C@@H]2Cc2ccc(O)c(OC)c2)ccc1O,inactive,inactive,,
NC1(C(=O)NC(CCO)c2ccc(Cl)cc2)CCN(c2ncnc3[nH]ccc23)CC1 (stereo not drawn),2.31 µM (active),4.11 µM (active),,
CC/C=C\[C@H](O)[C@H](O)C1=C(C)C(=O)[C@]2(O1)C(=O)N[C@@](OC)(C(=O)c1ccccc1)[C@@H]2O,inactive,inactive,,
CC(=O)OC1C(O)CC(O[C@@H]2O[C@H](CO)[C@@H](O)[C@H](O)[C@H]2O)C2CCC3C(=O)OC(c4ccoc4)CC3(C)C21 (stereo partly drawn),inactive,inactive,,
CC1CC(O)CC(C)(C)C1(O)CCO (stereo not drawn),inactive,inactive,,
CC(C)=CCCC1(C)/C=C/C(OC(=O)C=C(C)C)C(C)(O)/C=C/C(=O)/C(CO)=C\C1 (stereo not drawn),1.59 µM (active),2.52 µM (active),,
C/C=C(\C)C(=O)OC[C@H]1O[C@H](O[C@H]2O[C@H](CO)[C@@H](O)[C@H](O)[C@H]2O[C@@H]2O[C@H](CO)[C@@H](O)[C@H](O)[C@H]2O)[C@H](O[C@@H]2O[C@H](CO)[C@@H](O)[C@H](O)[C@H]2O)[C@@H](O)[C@@H]1O,inactive,inactive,,
C[C@@H]1O[C@@H](OC[C@H]2O[C@@H](Oc3cc(O)cc4c3C(=O)C(O)(Cc3ccc(O)cc3)O4)[C@H](O)[C@@H](O)[C@@H]2O)[C@H](O)[C@H](O)[C@H]1O (stereo partly drawn),inactive,inactive,,
COc1cc(C2Oc3c(OC)cc(CCCO[C@@H]4O[C@H](CO)[C@@H](O)[C@H](O)[C@H]4O)cc3C2CO)ccc1O (stereo partly drawn),inactive,inactive,,
CC[C@@H]1C(=O)O[C@]23C=C[C@@H]4C(C(=O)OC)=CO[C@H](O[C@@H]12)[C@@H]43,3.66 µM (active),5.17 µM (active),,
CCN1CCN(C(=O)N[C@@H](C(=O)N[C@@H]2C(=O)N3[C@@H]2SC(C)(C)[C@@H]3C(=O)O)c2ccccc2)C(=O)C1=O,inactive,inactive,,
CC1CC(=O)[C@]2(O)C(C(=O)OCCc3ccc(O)c(O)c3)=CO[C@@H](O[C@@H]3O[C@H](CO)[C@@H](O)[C@H](O)[C@H]3O)[C@H]12 (stereo partly drawn),inactive,inactive,,
CC(C)(N)c1cc(C(=O)N[C@@H]2CCc3ccc(Oc4ccnc5c4CCC(=O)N5)cc3C2)cc(C(F)(F)F)c1,0.92 µM (active),1.3 µM (active),,
C=CCc1ccc(O[C@@H]2O[C@H](CO)[C@@H](O)[C@H](O)[C@H]2O)c(O[C@@H]2O[C@H](CO)[C@@H](O)[C@H](O)[C@H]2O)c1,inactive,inactive,,
CC1=C2C(=O)C=C(CO)C2C2OC(=O)C(CS(=O)(=O)O)C2C(OC(=O)Cc2ccc(O)cc2)C1 (stereo not drawn),inactive,inactive,,
CC1(C)CCCC2(C)c3c4c(c(=O)oc(=O)c3=CCC12)=CCC1C(C)(C)CCCC41C (stereo not drawn),inactive,inactive,,
C=C1[C@H](OC(C)=O)[C@H]2[C@@H](OC(C)=O)[C@](C)(OC(C)=O)C[C@]2(OC(C)=O)C(=O)[C@H](C)/C=C/C(C)(C)C(=O)[C@H](OC(=O)C(C)C)[C@H]1OC(C)=O,inactive,inactive,,
Cc1ncc(NC(=O)c2ccc(CN3CCN(C)CC3)c(C(F)(F)F)c2)cc1Nc1nccc(-c2cccnc2)n1,920 nM (active) and 1.66 µM (active),2.06 µM (active) and 3.32 µM (active),,
Cc1cc(Nc2cc(C)c(C#N)c(NC(C)CCCC(C)(C)O)n2)n[nH]1 (stereo not drawn),0.259 µM (active),0.411 µM (active),,
O=C1NC(Cc2ccccc2)C(=O)N2CCCC12 (stereo not drawn),inactive,inactive,,
CC1=CC(=O)CC(C)(C)C1/C=C/C(C)OC1OC(COC2OCC(O)C(O)C2O)C(O)C(O)C1O (stereo not drawn),inactive,inactive,,

# Source: PubChem BioAssay (NCATS)
